Data as given in PubChem BioAssay AID686978 (National Center for Advancing Translational Sciences (NCATS), 2013).
The campaign covered roughly 420,000 compounds. About 64,000 (15%) were called active. Not shown: some 27% with an inconclusive outcome. Calls follow the shape of the dose curve; as a rule, active = well fitted inhibition curve with a large enough effect; inconclusive = small, poorly fitted or top-dose-only effect; inactive = flat fitted curve, though single readings scatter. Not all results are given here. Entries that show only a call come without a potency.

assay: qHTS for Inhibitors of human tyrosyl-DNA phosphodiesterase 1 (TDP1): qHTS in cells in absence of CPT; conditions: DT40 Tdp1-/- hTDP1 cells, no CPT, ATP luminescence, 48 h; activity change, negative = growth inhibition: at 46.2 µM (top of the series); also: nearly all actives have a fitted effect of over 55% in size
In short: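 Stably hTDP1-transfected Tdp1-null chicken DT40 cells were treated with library compounds minus camptothecin and grown for at least 48 hr at 37 °C, after which cellular ATP was quantified by luminescence.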
Potency is read from the fitted curve at half-maximal effect.

**Q.** For `Cc1c(C(=O)NCc2ccccc2)cnn1-c1ccccc1`, which Potency is on record?
**A.** Its Potency is “inactive”.

**Q.** With `CCOC(=O)c1ccc(NC(=O)CCS(=O)(=O)c2ccc(C)cc2)cc1` as the compound, how does the Potency read?
**A.** Its Potency is 20.6 µM (active).

**Q.** Which Potency does the source give for `CCOC(=O)C1CCN(c2ccc(C(=O)O)cc2[N+](=O)[O-])CC1` here?
**A.** Its Potency is “inactive”.

**Q.** With `O=C(O)c1ccc(Cn2cnc3c(=S)nc[nH]c32)cc1` as the compound, how does the Potency read?
**A.** Its Potency is “inactive”.

**Q.** For `CC(=O)Nc1ccc(NC(=O)c2sc3nc4c(c(-c5ccc(C)cc5)c3c2N)CCC4)cc1`, which Potency is on record?
**A.** Its Potency is “inactive”.

**Q.** For `CCOC(=O)N1CCC(=NNC(N)=O)CC1`, which Potency is on record?
**A.** Its Potency is “inactive”.

**Q.** Which Potency does the source give for `COc1ccccc1CNC(=O)C1CCN(S(=O)(=O)c2ccc3c(c2)OCCO3)CC1` here?
**A.** Its Potency is “inactive”.

**Q.** For `COc1ccc(CCNS(=O)(=O)c2cccc3cccnc23)cc1OC`, which Potency is on record?
**A.** The Potency was “inactive”.

**Q.** Which Potency does the source give for `CC(=O)c1cccc(NC(=O)c2nc(-c3ccccc3)n(-c3cccc(C)c3)n2)c1` here?
**A.** The Potency was 10.3 µM (active).

**Q.** With `COc1cc(OC)cc(C(=O)Nc2nnc(SCC(=O)NCC3CCCO3)s2)c1` (centres undefined) as the compound, how does the Potency read?
**A.** The Potency was “inactive”.

**Q.** With `CN(C(=O)CN1C(=O)CCSc2ccc(S(=O)(=O)N3CCCC3)cc21)c1ccccc1` as the compound, how does the Potency read?
**A.** Its Potency is “inactive”.

**Q.** For `Cn1nnnc1SCC(=O)NNC(=O)c1ccc(Br)cc1`, which Potency is on record?
**A.** Its Potency is “inactive”.

**Q.** With `O=S(=O)(c1cccc(Cn2nnc(-c3ccc(F)cc3)n2)c1)N1CCOCC1` as the compound, how does the Potency read?
**A.** Its Potency is 20.6 µM (active).

**Q.** Which Potency does the source give for `C[C@H](NC(=O)CC[C@H]1O[C@@H](n2ccc(=O)[nH]c2=O)[C@H](O)[C@@H]1O)c1cccc2ccccc12` here?
**A.** The Potency was “inactive”.

**Q.** For `Cc1ccc(C(=O)NNC(=O)CSc2nnc3ccccn23)cc1`, which Potency is on record?
**A.** The Potency was “inactive”.

**Q.** For `COc1ccc(N2CCN(CCNC(=O)CCN3C(=O)COc4ccccc43)CC2)cc1`, which Potency is on record?
**A.** The Potency was “inactive”.

**Q.** Which Potency does the source give for `CCc1ccc(S(=O)(=O)N/N=C\c2ccc([N+](=O)[O-])o2)cc1` here?
**A.** The Potency was 16.4 µM (active).

**Q.** With `COCCCNC(=O)c1c(NC(=O)c2cc(=O)c3cc(C)c(C)cc3o2)sc2c1CCCC2` as the compound, how does the Potency read?
**A.** Its Potency is “inactive”.

**Q.** Which Potency does the source give for `O=C(NCCc1ccccc1)c1c[nH]c2ccc(F)cc2c1=O` here?
**A.** Its Potency is “inactive”.

**Q.** Which Potency does the source give for `Cc1cc(C)c(-c2csc(NC(=O)CCCc3nc4ccccc4c(=O)[nH]3)n2)c(C)c1` here?
**A.** The Potency was 8.2 µM (active).

**Q.** For `COc1ccc(C2CC(c3ccccc3)Nc3ncnn32)cc1` (centres undefined), which Potency is on record?
**A.** Its Potency is “inactive”.

**Q.** For `Cc1ccc(C(=O)Nc2ccc(OCc3cc(=O)n4c5c(sc4n3)CCCC5)cc2)cc1`, which Potency is on record?
**A.** Its Potency is “inactive”.

**Q.** For `Cc1onc(-c2ccccc2)c1C(=O)N1CCN(S(=O)(=O)c2ccccc2C(F)(F)F)CC1`, which Potency is on record?
**A.** Its Potency is “inactive”.

**Q.** With `N#C/C(=C\c1ccccc1)c1n[nH]c(Cn2cncn2)n1` as the compound, how does the Potency read?
**A.** The Potency was “inactive”.

**Q.** Which Potency does the source give for `O=C(c1ccccc1)c1ccc2nc(N3CCCCC3)c3nncn3c2c1` here?
**A.** Its Potency is 13 µM (active).

**Q.** With `O=C1C2C3C=CC(C3)C2C(=O)N1c1ccc(-c2nc3ccccc3c(=O)o2)cc1` (centres undefined) as the compound, how does the Potency read?
**A.** Its Potency is “inactive”.

**Q.** With `Cc1ccc(NC(=O)Nc2cccnc2)cc1` as the compound, how does the Potency read?
**A.** The Potency was “inactive”.

**Q.** With `C/C(=N\NC(=O)Cc1ccc(Cl)cc1)c1ccccn1` as the compound, how does the Potency read?
**A.** The Potency was 2.31 µM (active).

**Q.** With `CC(C)(C)C(=O)CSc1ccc(S(=O)(=O)N2CCCC2)cn1` as the compound, how does the Potency read?
**A.** Its Potency is “inactive”.

**Q.** For `NC(=O)c1sc(-c2ccsc2)cc1N`, which Potency is on record?
**A.** Its Potency is “inactive”.

**Q.** For `O=C(Cc1c(O)c2ccccc2[nH]c1=O)NCc1ccccc1`, which Potency is on record?
**A.** The Potency was “inactive”.

**Q.** Which Potency does the source give for `CNc1cc(-c2c(C)noc2C)ncn1` here?
**A.** Its Potency is 14.6 µM (active).

**Q.** With `Cc1nc(Cl)c2oc3ccccc3c2n1` as the compound, how does the Potency read?
**A.** Its Potency is “inactive”.

**Q.** With `Cc1c(CCO)sc[n+]1CC(=O)c1ccc2ccccc2c1` as the compound, how does the Potency read?
**A.** The Potency was 15.8 µM (active).

**Q.** With `N#CC1(NC(=O)COc2ccc3oc4ccccc4c3c2)CCCCC1` as the compound, how does the Potency read?
**A.** The Potency was “inactive”.

**Q.** With `CCOC(=O)C1=C(c2ccccc2)NC(=O)NC1c1cc(OC)c(OC)cc1OC` (centres undefined) as the compound, how does the Potency read?
**A.** The Potency was “inactive”.

**Q.** Which Potency does the source give for `Cc1cc2nn(-c3ccc(Cl)cc3)nc2cc1NC(=O)C(C)C` here?
**A.** Its Potency is “inactive”.

**Q.** For `CN(CC(=O)Nc1c(Cl)cccc1Cl)C(=O)c1ccncc1`, which Potency is on record?
**A.** Its Potency is “inactive”.

**Q.** With `CC1(C)CC(=O)C(C2=NC(C)(C)Cc3ccccc32)=C(O)C1` as the compound, how does the Potency read?
**A.** Its Potency is “inactive”.

**Q.** Which Potency does the source give for `CC(CNC(=O)c1ccc(Br)o1)NC(=O)c1ccc(Br)o1` (centres undefined) here?
**A.** The Potency was 4.61 µM (active).

**Q.** Which Potency does the source give for `COc1ccccc1N1CCN(Cc2nnnn2CCc2ccccc2)CC1` here?
**A.** Its Potency is “inactive”.

**Q.** Which Potency does the source give for `Cc1cnc(CNc2nc(-c3cccnc3)nc3ccccc23)cn1` here?
**A.** The Potency was “inactive”.

**Q.** For `Cc1cc2ccccc2n1CCNC(=O)c1ccc(F)cc1`, which Potency is on record?
**A.** The Potency was 18.4 µM (active).

**Q.** For `COc1cccc(OCc2nnc3n2N=C(c2ccccc2)C(CC(=O)O)S3)c1` (centres undefined), which Potency is on record?
**A.** Its Potency is “inactive”.

**Q.** With `CCOC(=O)C1CCN(S(=O)(=O)c2ccc3c(c2)N(C)C(=O)CC(=O)N3C)CC1` as the compound, how does the Potency read?
**A.** Its Potency is “inactive”.

**Q.** With `COc1cc(/C=N\NC(=O)C2C(=O)NCC2c2ccccc2)cc(OC)c1O` (centres undefined) as the compound, how does the Potency read?
**A.** The Potency was “inactive”.

**Q.** With `Cc1ccc(CN2CCCn3nc(C(=O)NCc4ccccc4Cl)cc3C2=O)cc1` as the compound, how does the Potency read?
**A.** The Potency was 25.9 µM (active).

**Q.** For `CCC(=O)c1ccc(OCC(=O)OCC(=O)N2CCc3ccccc3C2)cc1`, which Potency is on record?
**A.** The Potency was “inactive”.

**Q.** With `CN(C)C(=O)c1ccc(-c2cncnc2NC2CCNCC2)cc1` as the compound, how does the Potency read?
**A.** The Potency was “inactive”.

**Q.** For `CCC(C)(C)c1ccc(Oc2ccc(NC(=O)COC(=O)C3=COCCO3)cc2)cc1`, which Potency is on record?
**A.** Its Potency is 25.9 µM (active).

**Q.** For `Cc1cccn2c(=O)c3cc(C(=O)NC4CCCCC4)sc3nc12`, which Potency is on record?
**A.** Its Potency is “inactive”.

**Q.** For `O=C(/C=C\NCC(=O)c1ccccc1)c1ccccc1`, which Potency is on record?
**A.** The Potency was “inactive”.

**Q.** With `COc1ccc(S(=O)(=O)N2CCCCC2)cc1C(=O)NC1CCS(=O)(=O)C1` (centres undefined) as the compound, how does the Potency read?
**A.** Its Potency is “inactive”.

**Q.** Which Potency does the source give for `N#CCCn1ncc2ccccc21` here?
**A.** The Potency was “inactive”.

**Q.** With `COc1ccc(C(=O)NC2CCCc3c2cnn3-c2cccc(C)c2C)c(OC)n1` (centres undefined) as the compound, how does the Potency read?
**A.** The Potency was 8.2 µM (active).

**Q.** Which Potency does the source give for `COc1ccc(CNC(=O)CCCn2nc(C)c([N+](=O)[O-])c2C)cc1` here?
**A.** Its Potency is “inactive”.

**Q.** Which Potency does the source give for `CCCc1c(C(=O)N/N=C(\C)CCc2ccc(OC)cc2)nnn1-c1nonc1N` here?
**A.** Its Potency is “inactive”.

**Q.** For `COc1cc(OC)c(OC)cc1/C=N/Nc1ncnc2c1[nH]c1ccc(C)cc12`, which Potency is on record?
**A.** The Potency was “inactive”.

**Q.** With `N/C(=N\OC(=O)CCCC(=O)O)c1ncc(C(F)(F)F)cc1Cl` as the compound, how does the Potency read?
**A.** Its Potency is “inactive”.

**Q.** With `CCN(CC)CCCC(C)Nc1ccnc2cc(Cl)ccc12` (centres undefined) as the compound, how does the Potency read?
**A.** The Potency was 0.794 µM (active).

**Q.** With `CCC1CN(CCNC(=O)c2cccnc2C)Cc2cc(OC)ccc2O1` (centres undefined) as the compound, how does the Potency read?
**A.** Its Potency is “inactive”.

**Q.** With `COc1ccc(N(CC(=O)N/N=C/c2cccc3c2OCCO3)S(=O)(=O)c2ccc(NC(C)=O)cc2)cc1` as the compound, how does the Potency read?
**A.** The Potency was “inactive”.

**Q.** For `COc1ccccc1CCn1c(=O)c(-c2cn(C)c3ccccc23)nc2cncnc21`, which Potency is on record?
**A.** Its Potency is “inactive”.

**Q.** Which Potency does the source give for `Cc1cc2oc(=O)cc(CN3CCN(S(=O)(=O)c4cccs4)CC3)c2cc1C(C)C` here?
**A.** The Potency was 20.6 µM (active).

**Q.** Which Potency does the source give for `Cc1nc2sc(C(c3ccco3)N3CCOCC3)c(O)n2n1` (centres undefined) here?
**A.** Its Potency is “inactive”.

**Q.** With `O=C(Cc1ccc(Cl)c(Cl)c1)Nc1ccc(SC(F)F)cc1` as the compound, how does the Potency read?
**A.** Its Potency is “inactive”.

**Q.** With `CC(C)CN(CC(C)C)C(=O)CN1c2cccc3cccc(c23)S1(=O)=O` as the compound, how does the Potency read?
**A.** Its Potency is “inactive”.

**Q.** For `CC1CN(CC(=O)NC(C)c2ccccc2)CC(C)O1` (centres undefined), which Potency is on record?
**A.** The Potency was “inactive”.

**Q.** With `CN(CCc1ccccc1)C(=O)c1cccc(NC(=O)Cc2cccc(NC(=O)C3CCCN(C(=O)CCc4ccccc4)C3)c2)c1` (centres undefined) as the compound, how does the Potency read?
**A.** The Potency was 13 µM (active).

**Q.** Which Potency does the source give for `CC(=O)c1nc(N2C(=O)C3CC=C(C)CC3C2=O)sc1C` (centres undefined) here?
**A.** The Potency was “inactive”.

**Q.** With `Cc1ccnc2nc(C(=O)OCC(=O)N(CC(C)C)CC(C)C)nn12` as the compound, how does the Potency read?
**A.** Its Potency is “inactive”.

**Q.** With `CCOC(=O)c1nnn(-c2nonc2-n2cccc2)c1CN1CCOCC1` as the compound, how does the Potency read?
**A.** Its Potency is “inactive”.

**Q.** With `O=C(NC1CCCC1)C(c1ccco1)N(C(=O)c1csnn1)c1ccccc1` (centres undefined) as the compound, how does the Potency read?
**A.** Its Potency is “inactive”.

**Q.** For `O=C(CCC(=O)N1CCN(S(=O)(=O)c2ccccc2)CC1)NC1CCCc2ccccc21` (centres undefined), which Potency is on record?
**A.** The Potency was “inactive”.
